Screening results as filed in PubChem BioAssay.
Rows were chosen to be rich in hits. Some 2% of all compounds tested hit in one or more screens of this group.
697 NFkB inh: inhibitors of PMA/ionomycin-induced NF-kB reporter, 697 cells, primary screen, B-cell NF-kB inhibitor project, cell-based, luminescence, uHTS; 697 B-cell NF-kB luciferase reporter, 16 h; inhibition, % at 4 µM; actives 0.33% (n = 330,000); in the data active = inhibition above about 35%
Beta cell apopt: inhibitors of cytokine-induced beta cell apoptosis, primary screen, luminescence; actives 0.8% (n = 300,000); INS-1E cytokine-induced death, ATP luminescence, 48 h; percent of positive-control rescue, neutral wells zero; AID 435005, 2010; protection from apoptosis, % (test concentration not listed);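 active = Every replicate reaches about 75%, or at least half do and their mean reaches it too, limit read from the data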;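 note: 0% = cytokine-treated negative control wells and 100% = positive control rescue; higher means more ATP so stronger rescue from cytokine killing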
Jurkat NFkB inh: inhibitors of induced NF-kB luciferase reporter, primary screen, TCR NF-kB activation inhibitor project, cell-based, luminescence, uHTS; actives 0.53% (n = 330,000); inhibition, % at 4 µM; Jurkat, PMA/ionomycin-induced NF-kB luciferase reporter; in the data active = inhibition above about 50%
Shn3 3UTR inh: reduction of Shn3 3'UTR firefly luciferase signal, primary screen, Schnurri-3 inhibitor project, cell-based, Clone20 osteoblasts, set 2 | actives 0.52% (n = 360,000) | inhibition, % at 12.5 µM | Clone20 osteoblast Shn3 3'UTR firefly luciferase, 24 h | AID 588674, 2011;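 active = mean inhibition of at least 75% with every replicate also reaching 75%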;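 note: 0% = median of neutral control wells and 100% = pilot-screen positive control compound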
Calb FLC: C. albicans growth inhibition with fluconazole, primary screen, CaCi-2 strain, Alamar Blue fluorescence. C. albicans CaCi-2 (fluconazole-resistant clinical isolate) + fluconazole, 48 h. growth inhibition, % (no concentration beside the values). actives 0.57% (n = 300,000). AID 1979, 2009;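 active = growth inhibition above about 58% in most replicates, limit read from the data, passing the limit was not always enough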;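 note: all wells also contain fluconazole at 8 µg/ml as a sub-toxic cotreatment; 0% = median of DMSO wells and 100% = median of geldanamycin control wells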
The depositor's hits bear a star; ? = inconclusive; / = no result given.

SMILES	697 NFkB inh	Beta cell apopt	Jurkat NFkB inh	Shn3 3UTR inh	Calb FLC
COc1cc(-c2nnc(NC(=O)c3ccc(S(=O)(=O)N4CCOCC4)cc3)o2)cc(OC)c1OC	10	86*	15	/	90*
COc1ccc(OC)c(-n2c(CN3CCC(C(N)=O)CC3)nc3ccccc3c2=O)c1	-2	-1	8	-17	117*
O=C(CN1C(=O)c2ccccc2C1=O)Nc1ccccc1	9	-1	9	10	-3
N#Cc1ccc(S(=O)(=O)N2CCC(C(=O)Nc3cccc(C(=O)NC4CC4)c3)CC2)cc1	19	4	13	-3	/
O=C(c1ccc(Cl)cc1)c1cnc(-c2ccc(Cl)cc2)s1	7	-1	-17	-83	1
Cc1ccc(OCC(=O)N/N=C\c2c(C)[nH]n(-c3ccccc3)c2=O)c([N+](=O)[O-])c1	-17	87*	-9	68	106*
O=C(Nc1ccccc1F)c1ccc2ncsc2c1	-92	/	-42	-98	105*
O=C(NC1CCCCC1)c1cccc2c(-c3ccc(F)c(F)c3)coc12	/	/	/	4	/
COC(=O)c1ccc(-c2n[nH]c(=O)c3ccccc23)cc1	14	-6	-1	-15	1
COc1ccc(NC(=O)c2cn(CCC#N)nc2-c2cc3ccccc3o2)cc1	10	0	-1	4	6
CCN(CC)S(=O)(=O)c1ccc(C(=O)NCC(=O)NCc2ccc3c(c2)OCO3)cc1	/	/	/	10	/
CC(C)Cc1nnc(NC(=O)c2ccc(N3CCCC3=O)cc2)s1	-17	-4	-11	2	/
N#CC1C(=O)NC(c2ccccc2)=CC1c1ccccc1 (configuration not stated)	/	/	/	8	/
CCn1c(=N)n(CC(=O)c2ccc(Br)s2)c2ccccc21	-23	-3	-27	/	-1
O=C(/C=C/c1ccccc1)Nn1c(-c2cccs2)nc2ccccc2c1=O	3	-1	-9	-22	95*
COc1ccc(NC(=O)c2noc3c2CCCCC3)cc1	-137	-14	-123	-46	-12
Cc1cc(C)cc(N2C(=O)CC(Sc3nnnn3-c3ccccc3)C2=O)c1 (configuration not stated)	15	-27	8	88*	-22
Cc1cc(C)c(O)c(-c2cc(C(=O)Nc3ccc(S(=O)(=O)N4CCOCC4)cc3)[nH]n2)c1	-25	/	15	91*	-11
Cc1ccc(NC2=C(N3CCCCC3)C(=O)c3ccccc3C2=O)cc1	3	76*	-1	-12	24
Nc1ccc(Br)cc1-c1nc2ccccc2[nH]c1=O	-14	102*	-21	72	-35
O=C(NNC(=O)c1ccccc1OCc1ccc(F)cc1)c1ccccc1O	-31	87*	17	65	-35
C[C@@H]1CC=C[C@H]2[C@H]1C(=O)N(Cc1ccccc1)[C@H]2c1cccc([N+](=O)[O-])c1	-33	-21	9	87*	3
O=C(N/N=C/c1ccccc1O)c1cccc(C(F)(F)F)c1	-1	?	42	93*	80*
O=C(Nc1cccc(F)c1)c1cc(S(=O)(=O)NCCC2=CCCCC2)ccc1F	-9	1	8	89*	-35
Cc1ccc(S(=O)(=O)N(C)C)cc1NC(=O)COC(=O)c1ccc2ccccc2n1	20	/	17	1	/
SMILES	697 NFkB inh	Beta cell apopt	Jurkat NFkB inh	Shn3 3UTR inh	Calb FLC
CCOC1=C2[C@H](c3ccc(CC)cc3)N(S(=O)(=O)c3ccc(C)cc3)C[C@H]2C(C#N)(C#N)C(C#N)(C#N)C1	/	/	/	95*	/
Nc1ccccc1-c1nc2ccccc2[nH]c1=O	-36	0	-54	-5	-9
Cc1ccc(/C=C/C(=O)c2ccc([N+](=O)[O-])o2)cc1	2	109*	16	/	48
COc1ccc(CC2CC(=O)N(c3ccc(C)cc3)C2=O)cc1 (configuration not stated)	8	/	-6	-4	1
COc1ccccc1CCCNC(=O)C1CCC(=O)N(CCCN2CCCC2=O)C1 (configuration not stated)	1	-2	-1	9	4
Cc1ccsc1/C=C/c1ccc2cccc(O)c2n1	-144	22	-148	-31	29
O=C(CC1(O)C(=O)Nc2ccc(Br)cc21)c1ccccc1 (configuration not stated)	/	/	/	-11	/
CCN(CC)CCCNC1=C(Cl)C(=O)c2ccccc2C1=O	20	98*	-3	24	-10
Cc1n[nH]c(=S)n(NC(=O)CC(=O)Nn2c(=S)[nH]nc(C)c2=O)c1=O	-3	2	0	13	93*
Cc1nn(C)c(C)c1/C=C/C(=O)c1ccc(Cl)cc1Cl	-18	50	37	84	92*
Cc1cc(C)c(C#N)c(OCC2CCCO2)n1 (configuration not stated)	/	/	/	16	/
CC1CN(C(=S)Nc2cccc([N+](=O)[O-])c2)CC(C)O1 (configuration not stated)	3	-2	3	22	121*
N#Cc1cccc(C(=O)OCC(=O)NCc2ccco2)c1	-10	-1	-12	5	-9
CC[C@@H](C(=O)[C@@H](C)[C@@H](O)[C@H](C)CCc1ccc(C)c(O)c1C(=O)O)[C@H]1O[C@](CC)([C@H]2CC[C@](O)(CC)[C@H](C)O2)C[C@@H]1C	-103	97*	22	92*	/
CCCNC(=O)Cn1nc(-c2ccccc2OC)ccc1=O	/	/	/	-22	/
Cc1ccc(NC2=CC(=O)C(=O)c3ccccc32)c(C)c1	1	101*	1	37	/
CCOC(=O)C1(CCOc2ccccc2)CCN(Cc2ccc(OC)c(COC)c2)CC1	-30	/	46	88*	6
COc1ccc(-c2cc(C(=O)NNC(=S)NC(=O)c3c(-c4ccccc4)noc3C)[nH]n2)cc1	-1	11	3	6	81*
CCC/C=N/Nc1nnc(Cc2ccc(OC)c(OC)c2)c(=O)[nH]1	9	-3	-7	-13	1
Cc1ccc(-n2c(C)c(C)c3c(NCCO)ncnc32)cc1	-66	-10	-36	-81	-12
CN(C)c1ccc(C=c2c3ccccc3n3c2c2ccccc2[n+]3C)cc1	/	/	/	93*	/
Cn1c(=O)cc(OCCCC(=O)Nc2cccnc2)c2ccccc21	25	-5	7	2	111*
Cc1nc(C(F)(F)F)ccc1C(=O)N1CCCCCC1(C)C(=O)NCC(C)C (configuration not stated)	/	/	/	3	/
